# Data taken from PubChem BioAssay AID2685 (National Center for Advancing Translational Sciences (NCATS), 2010).
# The whole screen tested about 320,000 compounds, of which about 2,100 (0.66%) were called active. About 53% were inconclusive and are not listed. Calls follow the shape of the dose curve; as a rule, active = well fitted inhibition curve with a large enough effect in the signal ratio, with a control signal flat (not every such curve was filed as active); inconclusive = small, poorly fitted or top-dose-only effect, or effect the other way, or a change in a side signal; inactive = flat fitted curve, though single readings scatter; the % refers to the signal ratio. Only a selection was taken, and actives are over-represented in it overall.
# Assay: qHTS Assay for Lipid Storage Modulators in Drosophila S3 Cells;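 as to cell number change: cells counted by Cell Tracker Red CMTPX staining in the red channel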
# Conditions: BODIPY lipid droplet fluorescence, 18-24 h, cells fed with added oleic acid; cell number change: measured here: cell count max response; series mostly up to 46.1 µM
# Procedure, shortened: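 Drosophila S3 cells got compounds at several concentrations plus oleic acid (400 uM solution). Laser-scanning cytometry with 488 nm excitation read lipid droplets at 500-530 nm and cells at 575-640 nm. Percent activity was relative to 20 uM Triacsin C.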
# Potency is read from the fitted curve at half-maximal effect.
SMILES,Potency,cell number change [%]
Cc1ccccc1NC(=S)C1=C(O)c2sccc2N(C)S1(=O)=O,inactive,
CCOCCCNC(=O)C1CCCN(S(=O)(=O)c2cccc3nsnc23)C1 (configuration not stated),inactive,-2.02
CC(=O)C1=C(O)C(=O)N(CCc2c[nH]c3ccccc23)C1c1ccc(O)cc1 (configuration not stated),inactive,-2.81
CS(=O)(=O)Oc1ccc(/C=C2\C(=N)N3N=C(CC(=O)N4CCOCC4)SC3=NC2=O)cc1Cl,inactive,6.05
COc1ccc(C2CC2/C(C)=N/OC(=O)c2cccs2)cc1 (configuration not stated),inactive,
COc1cc2c(cc1OC)C(c1ccc(O)cc1)NCC2 (configuration not stated),inactive,-6.35
O=[N+]([O-])c1cccc(S(=O)(=O)N2CCCCC2)c1,inactive,2.7
O=C(CC1C(=O)NCCN1Cc1ccccc1)NC1CCCCCC1 (configuration not stated),inactive,13.2
O=C(NCCN1C(=O)S/C(=C\c2ccc(Cl)c([N+](=O)[O-])c2)C1=O)C1=COCCO1,inactive,12.4
COC(=O)c1ccc(COc2ccc(C=O)cc2)o1,inactive,-4.2
Cc1cc(C)n2nc(C(=O)NNC(=O)c3ccc(Cl)cc3)nc2n1,18.4 µM (active),-28
CC(=O)c1c(C)nn(-c2ccccc2)c1C,inactive,16.2
CCn1c(SCC(=O)N(C)C2CCS(=O)(=O)C2)nnc1-c1ccccc1 (configuration not stated),inactive,-11.5
Cc1ccc(NC(=O)c2cccnc2)cc1S(=O)(=O)N(C)C,inactive,5.29
COCc1nnc(NS(=O)(=O)c2ccc(C)cc2)s1,inactive,-2.98
CCCOc1ccc(N2C(=O)CC(NCc3cccs3)C2=O)cc1 (configuration not stated),inactive,15.4
CNC(=S)N/N=C/c1cn(Cc2ccc(F)cc2)c2ccccc12,inactive,-3.02
CC(=O)c1ccc(N2CCN(S(=O)(=O)c3ccc(-c4cc(C)no4)s3)CC2)cc1,inactive,
COC(=O)c1cc(C)sc1NC(=O)CN1CCN(C(=O)c2ccco2)CC1,1.84 µM (active),3.78
Fc1cccc(Nc2ncnc3[nH]ncc23)c1,inactive,
CCc1ccccc1N(CC(=O)Nc1cccc(N(C)S(C)(=O)=O)c1)S(C)(=O)=O,inactive,5.08
Cc1c(OC(C)C(=O)NCc2ccccn2)ccc2c3c(c(=O)oc12)CCC3 (configuration not stated),11.6 µM (active),-27.2
Cc1cccc(NC(=O)CCC(=O)N2CCOCC2)n1,inactive,-0.208
CCn1c(=O)cc(OCC(=O)Nc2ccccc2N2CCN(C)CC2)c2ccccc21,inactive,6.65

SMILES,Potency,cell number change [%]
Cn1c(C(=O)NCC2CCCO2)cc2oc3ccccc3c21 (configuration not stated),0.58 µM (active),-14.1
CCOC(=O)c1ccc(NC(=O)CSc2nnc(CNC(=O)c3ccco3)o2)cc1,3.66 µM (active),-21.5
COCC(=O)Nc1nnc(COc2ccc(Cl)cc2)s1,inactive,-17.4
Fc1ccc(-n2ncc3c(SCc4cccnc4)ncnc32)cc1,23.1 µM (active),-12.6
CCC1Sc2ccc(S(=O)(=O)CCC(=O)NCc3ccc(C)o3)cc2NC1=O (configuration not stated),inactive,-1.81
O=C(Nc1nnc(Cc2ccc(F)cc2)s1)Nc1ccccc1F,inactive,-6.61
CCCCOc1ccc(NS(=O)(=O)c2ccc(-n3cnnn3)cc2)cc1,inactive,-4.72
COc1ccc(C)cc1NC(=O)C1CCCN(S(=O)(=O)c2cccc3cccnc23)C1 (configuration not stated),inactive,19.9
CC(=O)c1cccc(NC(=O)C2CC(=O)N(Cc3ccccc3)C2)c1 (configuration not stated),inactive,
CNC(=O)/C(C#N)=C/c1c(F)cccc1Cl,10.3 µM (active),-9.91
O=S(=O)(Nn1cnnc1)c1ccc2ccccc2c1,inactive,-5.21
CN(C(=O)c1cccc(NC(=O)c2ccco2)c1)c1ccccc1,inactive,8.03
COc1ccccc1CNC(=O)C(C)n1nc(C)c2c(C)n(-c3ccccc3)nc2c1=O (configuration not stated),5.8 µM (active),-4.13
COc1ccc(S(=O)(=O)N(C)CC(=O)Nc2ccc3c(c2)OCO3)cc1,inactive,-1.44
Cc1ccc(S(=O)(=O)CCC(=O)OCc2ccc(Cl)cc2)cc1,inactive,-1.83
COc1ccc(C(=O)CSc2nnnn2Cc2ccccc2)cc1,inactive,14.6
COC(=O)C1CCN(C(=O)C23CCC(C)(C(=O)O2)C3(C)C)CC1 (configuration not stated),inactive,
CCCNC(=O)CCCCn1c(=S)[nH]c2c([nH]c3ccc(OC)cc32)c1=O,inactive,24.9
CCN(CC(=O)NCc1ccc(F)cc1)C(=O)c1cccnc1SC,inactive,23.4
CC(=O)c1ccc(OC(C)C)c(CN2CCCCC2)c1,inactive,-4.17
O=C(c1ccccc1Br)N1CCCC(c2nc(-c3cccs3)no2)C1 (configuration not stated),inactive,
CCc1ccc(-c2cc(C)no2)cc1S(=O)(=O)N1CC(=O)Nc2ccccc21,4.11 µM (active),-17.1
O=C(COC(=O)c1cccs1)Nc1ccccc1Cl,16.4 µM (active),2.94
